# About 8,800 targets were measured; listed, in parts, are those with a hit and a random draw of the rest. About 0.5% of all pairs of compound and target were hits. A number with no mark means an inactive call.
# Experiments:
# Experiment in all cases: log2 fold change, soluble protein after heating vs DMSO (PISA); higher = thermal stabilisation; K562 lysate, 10 uM; active = over 0.2 and 3.5 SD of the protein, either way, in both replicates (recomputed)
# [1] = compound: Cc1cn(-c2cc(NC(=O)c3ccc(C)c(Nc4nccc(-c5cccnc5)n4)c3)cc(C(F)(F)F)c2)cn1 [nilotinib]
# How it was run: (§1)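 To prepare the extract, K562 pellets were dounce-homogenised in PBS pH 7.4 with 1 mM MgCl2, giving crude material at 1 mg/mL protein. This was treated with 10 μM compound for 30 min, then heated in aliquots for 3 min over 48°C-58°C before pooling and addition of NP-40 to 0.5% at 4°C. Centrifugation at 21,000xg for 90 min left soluble protein in the supernatant, which TMTpro 16plex LC-MS/MS quantified with equalised channel sums. Results are log-two fold changes in thermal stability compared with solvent controls, from duplicates.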
# [2] = compound: Cc1nc(Nc2n[nH]c3c2CN(C(=O)N[C@H](CN(C)C)c2ccccc2)C3(C)C)c2sccc2n1
# How it was run: as §1
# [3] = compound: Cc1nc(Nc2ncc(C(=O)Nc3c(C)cccc3Cl)s2)cc(N2CCN(CCO)CC2)n1 [dasatinib]
# How it was run: as §1
# [4] = compound: Cc1ncc(-c2ccnc(Nc3ccc(S(C)(=O)=O)cc3)n2)n1C(C)C
# How it was run: as §1
# [5] = compound: Cn1cc(-c2ccc3c(c2)CCN3C(=O)Cc2cccc(C(F)(F)F)c2)c2c(N)ncnc21
# How it was run: as §1
# [6] = compound: Cn1cc(CNCC2CCN(c3ncc(C(=O)NO)cn3)CC2)c2ccccc21 [quisinostat]
# How it was run: as §1
# [7] = compound: Cn1cncc1[C@@](N)(c1ccc(Cl)cc1)c1ccc2c(c1)c(-c1cccc(Cl)c1)cc(=O)n2C [tipifarnib]
# How it was run: as §1
# [8] = compound: NC(=O)Nc1cc(-c2cccc(F)c2)sc1C(=O)N[C@H]1CCCNC1
# How it was run: as §1
# [9] = compound: NC(=O)c1cnc(N[C@@H]2CCCC[C@@H]2N)nc1Nc1cccc(-n2nccn2)c1
# How it was run: as §1
# [10] = compound: NC1(c2ccc(-c3nc4ccn5c(=O)[nH]nc5c4cc3-c3ccccc3)cc2)CCC1
# How it was run: as §1
# [11] = compound: NCC(=O)Nc1ccc(-n2nc(C(F)(F)F)cc2-c2ccc3c(ccc4ccccc43)c2)cc1
# How it was run: as §1
# [12] = compound: O=C(CCCCCCC(=O)Nc1ccccc1)NO [vorinostat]
# How it was run: as §1
# [13] = compound: O=C(O)c1ccc2c(c1)nc(Nc1cccc(Cl)c1)c1ccncc12 [silmitasertib]
# How it was run: as §1
# [14] = compound: O=C1NC(=O)C(c2cnc3ccccn23)=C1c1cn2c3c(cc(F)cc13)CN(C(=O)N1CCCCC1)CC2
# How it was run: as §1
# [15] = compound: c1cn2cc(-c3ccc4cn[nH]c4c3)nc(Nc3ccc(N4CCOCC4)cc3)c2n1 [entospletinib]
# How it was run: as §1
# Chain of UniProt Q71F56 (Q71F56 whole entry, looked up): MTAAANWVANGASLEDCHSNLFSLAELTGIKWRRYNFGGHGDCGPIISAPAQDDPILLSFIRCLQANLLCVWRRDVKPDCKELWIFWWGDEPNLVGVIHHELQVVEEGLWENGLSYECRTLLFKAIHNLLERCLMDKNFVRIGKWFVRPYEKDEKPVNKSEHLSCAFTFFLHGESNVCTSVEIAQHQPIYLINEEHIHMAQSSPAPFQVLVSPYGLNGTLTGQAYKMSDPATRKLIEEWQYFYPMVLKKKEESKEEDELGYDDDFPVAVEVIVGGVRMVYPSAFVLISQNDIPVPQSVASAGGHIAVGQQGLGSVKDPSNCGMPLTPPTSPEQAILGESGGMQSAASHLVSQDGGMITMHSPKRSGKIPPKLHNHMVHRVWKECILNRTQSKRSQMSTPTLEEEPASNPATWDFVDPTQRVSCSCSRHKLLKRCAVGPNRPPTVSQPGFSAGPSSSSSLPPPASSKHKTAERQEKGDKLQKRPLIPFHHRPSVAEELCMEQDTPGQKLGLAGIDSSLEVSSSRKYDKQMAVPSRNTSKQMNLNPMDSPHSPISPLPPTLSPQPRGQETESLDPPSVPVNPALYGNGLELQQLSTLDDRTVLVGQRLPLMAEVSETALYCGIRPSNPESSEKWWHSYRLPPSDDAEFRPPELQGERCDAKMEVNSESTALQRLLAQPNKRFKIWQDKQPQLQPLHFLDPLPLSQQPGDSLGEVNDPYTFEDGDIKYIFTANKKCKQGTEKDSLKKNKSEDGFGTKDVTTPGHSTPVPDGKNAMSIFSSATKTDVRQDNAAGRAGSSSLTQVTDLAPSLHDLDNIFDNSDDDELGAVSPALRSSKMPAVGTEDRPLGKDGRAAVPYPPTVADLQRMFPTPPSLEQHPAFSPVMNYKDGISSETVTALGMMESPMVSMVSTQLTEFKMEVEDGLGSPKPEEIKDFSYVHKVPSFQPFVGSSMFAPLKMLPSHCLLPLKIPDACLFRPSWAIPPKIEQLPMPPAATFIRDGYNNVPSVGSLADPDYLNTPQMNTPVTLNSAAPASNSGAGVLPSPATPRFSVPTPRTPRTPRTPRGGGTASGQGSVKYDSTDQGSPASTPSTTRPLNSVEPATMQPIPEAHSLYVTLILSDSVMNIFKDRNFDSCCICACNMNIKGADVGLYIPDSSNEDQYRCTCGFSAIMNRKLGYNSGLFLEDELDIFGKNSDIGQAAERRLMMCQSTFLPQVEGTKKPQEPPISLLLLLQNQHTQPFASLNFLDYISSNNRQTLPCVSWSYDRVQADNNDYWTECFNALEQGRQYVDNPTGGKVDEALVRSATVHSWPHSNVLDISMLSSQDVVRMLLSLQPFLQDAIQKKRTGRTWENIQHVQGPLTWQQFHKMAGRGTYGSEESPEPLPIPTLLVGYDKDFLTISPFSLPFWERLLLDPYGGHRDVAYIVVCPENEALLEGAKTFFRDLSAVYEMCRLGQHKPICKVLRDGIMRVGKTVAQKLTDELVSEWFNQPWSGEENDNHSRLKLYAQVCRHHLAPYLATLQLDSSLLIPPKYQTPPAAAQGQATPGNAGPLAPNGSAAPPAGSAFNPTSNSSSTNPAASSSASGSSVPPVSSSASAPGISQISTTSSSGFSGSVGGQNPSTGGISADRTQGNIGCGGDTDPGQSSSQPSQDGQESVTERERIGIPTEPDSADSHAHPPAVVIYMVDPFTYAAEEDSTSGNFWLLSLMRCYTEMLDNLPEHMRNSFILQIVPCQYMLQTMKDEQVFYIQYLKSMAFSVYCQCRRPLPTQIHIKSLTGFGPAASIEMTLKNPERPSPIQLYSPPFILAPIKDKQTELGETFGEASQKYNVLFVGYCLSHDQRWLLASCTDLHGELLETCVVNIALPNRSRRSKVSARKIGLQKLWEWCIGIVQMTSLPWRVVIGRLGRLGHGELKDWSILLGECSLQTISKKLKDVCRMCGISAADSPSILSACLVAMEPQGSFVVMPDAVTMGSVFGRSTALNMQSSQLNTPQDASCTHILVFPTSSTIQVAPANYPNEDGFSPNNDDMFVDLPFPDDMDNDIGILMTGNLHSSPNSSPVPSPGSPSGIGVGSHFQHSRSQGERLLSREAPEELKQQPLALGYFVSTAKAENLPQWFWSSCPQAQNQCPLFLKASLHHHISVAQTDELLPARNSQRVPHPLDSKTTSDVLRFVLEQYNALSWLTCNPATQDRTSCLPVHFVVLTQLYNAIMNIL
# Chain of UniProt O00522 (O00522 whole entry, looked up): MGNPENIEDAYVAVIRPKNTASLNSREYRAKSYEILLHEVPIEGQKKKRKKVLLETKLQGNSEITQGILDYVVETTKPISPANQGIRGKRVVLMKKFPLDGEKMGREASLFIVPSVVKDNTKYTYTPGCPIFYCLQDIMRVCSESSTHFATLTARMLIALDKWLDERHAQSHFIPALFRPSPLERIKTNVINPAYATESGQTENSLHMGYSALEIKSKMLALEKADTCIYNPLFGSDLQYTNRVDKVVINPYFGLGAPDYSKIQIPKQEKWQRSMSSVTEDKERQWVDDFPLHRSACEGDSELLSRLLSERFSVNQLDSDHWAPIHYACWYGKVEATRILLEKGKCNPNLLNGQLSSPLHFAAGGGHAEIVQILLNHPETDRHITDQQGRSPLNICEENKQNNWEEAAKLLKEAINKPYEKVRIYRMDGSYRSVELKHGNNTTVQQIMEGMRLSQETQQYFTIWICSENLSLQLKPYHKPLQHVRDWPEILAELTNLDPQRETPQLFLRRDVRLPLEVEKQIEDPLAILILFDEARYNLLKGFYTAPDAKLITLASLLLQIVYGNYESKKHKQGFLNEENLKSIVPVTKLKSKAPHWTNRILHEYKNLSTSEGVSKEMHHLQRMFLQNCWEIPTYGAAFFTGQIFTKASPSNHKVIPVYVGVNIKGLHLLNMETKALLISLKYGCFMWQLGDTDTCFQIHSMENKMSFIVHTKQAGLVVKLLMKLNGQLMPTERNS
# Chain of UniProt Q7Z4S6 (Q7Z4S6 whole entry, looked up): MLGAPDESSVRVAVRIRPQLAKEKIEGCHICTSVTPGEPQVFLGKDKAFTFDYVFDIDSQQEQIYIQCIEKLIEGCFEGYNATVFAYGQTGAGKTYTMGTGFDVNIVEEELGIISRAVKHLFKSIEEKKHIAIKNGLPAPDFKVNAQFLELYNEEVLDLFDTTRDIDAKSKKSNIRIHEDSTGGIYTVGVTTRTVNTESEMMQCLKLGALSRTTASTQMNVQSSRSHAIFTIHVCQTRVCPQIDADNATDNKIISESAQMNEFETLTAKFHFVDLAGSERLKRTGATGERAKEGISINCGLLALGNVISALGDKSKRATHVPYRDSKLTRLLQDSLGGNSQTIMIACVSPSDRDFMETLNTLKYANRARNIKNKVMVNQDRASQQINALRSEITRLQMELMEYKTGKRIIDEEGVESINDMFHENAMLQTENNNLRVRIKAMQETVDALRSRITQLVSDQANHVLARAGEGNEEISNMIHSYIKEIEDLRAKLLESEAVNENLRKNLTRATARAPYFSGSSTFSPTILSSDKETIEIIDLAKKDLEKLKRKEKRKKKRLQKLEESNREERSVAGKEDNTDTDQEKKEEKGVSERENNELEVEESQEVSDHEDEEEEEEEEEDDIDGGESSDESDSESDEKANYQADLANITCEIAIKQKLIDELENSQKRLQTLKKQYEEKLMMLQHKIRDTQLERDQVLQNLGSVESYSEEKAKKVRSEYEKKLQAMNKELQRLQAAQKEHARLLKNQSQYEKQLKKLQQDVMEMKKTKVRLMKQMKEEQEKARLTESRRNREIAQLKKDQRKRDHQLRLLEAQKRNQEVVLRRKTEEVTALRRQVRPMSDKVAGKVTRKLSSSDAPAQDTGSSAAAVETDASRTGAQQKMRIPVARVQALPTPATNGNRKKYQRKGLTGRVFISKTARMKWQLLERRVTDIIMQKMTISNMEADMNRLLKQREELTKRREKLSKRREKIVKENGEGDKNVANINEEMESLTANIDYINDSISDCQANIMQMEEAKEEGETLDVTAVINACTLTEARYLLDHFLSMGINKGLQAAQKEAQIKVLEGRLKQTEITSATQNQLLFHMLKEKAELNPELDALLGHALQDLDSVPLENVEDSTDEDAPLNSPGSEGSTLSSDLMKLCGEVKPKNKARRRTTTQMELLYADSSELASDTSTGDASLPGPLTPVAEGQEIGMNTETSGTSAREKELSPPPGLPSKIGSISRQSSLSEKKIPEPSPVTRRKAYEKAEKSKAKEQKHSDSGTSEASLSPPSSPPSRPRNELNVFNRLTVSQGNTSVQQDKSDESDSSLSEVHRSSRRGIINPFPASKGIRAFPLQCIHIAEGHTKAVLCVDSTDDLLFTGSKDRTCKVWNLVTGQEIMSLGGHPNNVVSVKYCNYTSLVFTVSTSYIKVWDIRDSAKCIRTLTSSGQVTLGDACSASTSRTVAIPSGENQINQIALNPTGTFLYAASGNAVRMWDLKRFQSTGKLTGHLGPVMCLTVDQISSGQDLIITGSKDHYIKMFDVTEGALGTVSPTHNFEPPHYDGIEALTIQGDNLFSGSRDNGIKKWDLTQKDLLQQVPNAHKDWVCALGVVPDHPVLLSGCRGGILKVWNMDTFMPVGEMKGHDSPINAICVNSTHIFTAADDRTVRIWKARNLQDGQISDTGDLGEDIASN
# Chain of UniProt Q6ZWT7 (Q6ZWT7 whole entry, looked up): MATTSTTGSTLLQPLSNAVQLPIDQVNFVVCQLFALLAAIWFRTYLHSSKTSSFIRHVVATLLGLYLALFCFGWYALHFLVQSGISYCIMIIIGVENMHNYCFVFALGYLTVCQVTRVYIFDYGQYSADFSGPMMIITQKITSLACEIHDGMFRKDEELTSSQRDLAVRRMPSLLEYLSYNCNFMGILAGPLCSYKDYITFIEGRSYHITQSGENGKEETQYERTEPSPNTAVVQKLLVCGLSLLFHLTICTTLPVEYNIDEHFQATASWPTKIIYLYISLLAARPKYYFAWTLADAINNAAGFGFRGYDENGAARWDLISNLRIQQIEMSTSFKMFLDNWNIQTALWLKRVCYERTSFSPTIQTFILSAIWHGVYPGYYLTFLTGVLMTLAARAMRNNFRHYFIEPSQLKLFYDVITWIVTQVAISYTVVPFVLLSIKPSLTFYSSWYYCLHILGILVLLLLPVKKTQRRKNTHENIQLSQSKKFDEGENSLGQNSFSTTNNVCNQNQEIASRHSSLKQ
Target,log2 fold change [1],log2 fold change [2],log2 fold change [3],log2 fold change [4],log2 fold change [5],log2 fold change [6],log2 fold change [7],log2 fold change [8],log2 fold change [9],log2 fold change [10],log2 fold change [11],log2 fold change [12],log2 fold change [13],log2 fold change [14],log2 fold change [15]
MARK3 (UniProt P27448),0.013,-0.004,-0.186,-0.05,0.014,0.172,-0.072,-0.08,-0.029,-0.06,-0.035,-0.069,0.445 (active),0.035,0.036
MBOAT2 (UniProt Q6ZWT7),-0.006,-0.095,-0.178,0.024,-0.027,-0.042,0.12,0.011,0.03,-0.012,-0.017,0.13,0.024,0.005,-0.092
LAP3 (UniProt P28838),0.045,-0.006,-0.047,0.016,-0.123,-0.192,-0.008,0.049,0.009,-0.137,0.048,0.082,-0.104,0.104,-0.008
KLHL12 isoform 2 (UniProt Q53G59),-0.037,-0.044,-0.056,0.064,-0.07,0.04,0.015,0.097,0.043,0.035,0.135,-0.108,0.024,0.003,–
LRCH3 (UniProt Q96II8),-0.003,-0.029,-0.095,0.064,0.038,-0.16,-0.029,-0.005,0.011,-0.025,0.053,-0.535 (active),0.048,-0.03,-0.009
KIF21A isoform 5 (UniProt Q7Z4S6),0.011,0.036,0.001,0,0.001,-0.011,-0.048,0.048,-0.009,-0.028,0.005,-0.239 (active),-0.004,0.007,-0.058
KRIT1 (UniProt O00522),-0.011,-0.04,0.027,0.041,-0.048,-0.147,-0.135,0.09,0.021,-0.005,-0.125,-0.046,-0.013,-0.02,0.012
MED13L (UniProt Q71F56),0.06,-0.056,0.017,0.032,0.045,-0.055,-0.012,0.069,0.014,0.015,-0.057,-0.253 (active),0.017,0.017,-0.052
LAMP1 (UniProt P11279),0.021,-0.033,-0.058,0.002,-0.036,-0.113,-0.012,0.016,-0.003,-0.017,0.007,0.095,-0.009,-0.05,-0.004
LIG3 (UniProt P49916),0.012,0.002,-0.011,-0.019,0.046,-0.024,-0.004,0.059,0.008,0.011,-0.061,-0.411 (active),0.018,-0.012,-0.004
MICU2 (UniProt Q8IYU8),-0.052,0.02,-0.026,0.048,-0.015,-0.03,-0.043,0.07,0.105,-0.009,0.012,-0.179,0.031,-0.009,-0.089
MAD2L2 (UniProt Q9UI95),0.031,-0.029,-0.064,0.006,-0.035,-0.231,-0.015,0.064,0.117,-0.065,0.075,-0.348 (active),-0.006,-0.02,0.017
MRPL35 (UniProt Q9NZE8),0.05,-0.027,0.062,0.049,-0.028,0.004,-0.037,-0.034,-0.007,0.056,-0.229,-0.159,0.04,0.013,–
KMT2A isoform 3 (UniProt Q03164),0.098,-0.428 (active),0.017,0.154,0.056,-0.156,-0.178,0.032,0.133,-0.037,0.046,0.101,0.012,0.066,-0.034
MINDY1 isoform 3 (UniProt Q8N5J2),-0.03,0.154,-0.086,0.271,0.159,-0.006,0.022,-0.072,0.548 (active),0.038,-0.097,-0.186,0.144,0.166,-0.052
MIPEP (UniProt Q99797),0.002,0.024,0.005,-0.008,0.031,0.45 (active),0.033,-0.016,0.01,0.054,0.005,-0.043,0.007,-0.021,-0.028
LETM1 (UniProt O95202),0.038,-0.021,-0.008,0.048,0.007,0.043,0.008,-0.012,-0.011,-0.024,-0.041,0.084,-0.021,-0.006,0.009
LIMS1 isoform 3 (UniProt P48059),0.076,0.035,0.017,0.104,0.018,0.255 (active),0.002,-0.065,-0.007,0.001,-0.022,0.049,0.013,0.054,-0.016
MAP4K5 (UniProt Q9Y4K4),-0.035,0,0.528 (active),-0.007,0.105,-0.245,0.082,0.468 (active),-0.029,0.11,-0.072,-0.218,-0.008,-0.07,0
LZTR1 (UniProt Q8N653),0.016,0.014,-0.063,-0.068,0.008,-0.029,-0.036,0.099,-0.033,-0.019,-0.022,-0.472 (active),0.005,0.013,0.055
LPIN1 isoform 7 (UniProt Q14693),-0.032,0.026,-0.107,0.182,0.028,-0.032,-0.104,0.035,-0.04,0.003,0.052,-0.489 (active),-0.014,0.004,-0.193

# From the supplement of paper PMC10849652
